# Test results published in PubChem BioAssay (EPA / NIEHS).
# Inconclusive results are not listed. Active and inactive are the calls of the source. Rule for the calls: active = hit-call score of the fitted dose curve at least 0.9, where 1 is the maximum; inconclusive = response in the unintended direction; inactive = score below 0.9.
# How the values were obtained:
# [1] = ATG_XTT_Cytotoxicity: Cytotoxicity Assessment in the Attagene TRANS-FACTORIAL HepG2 Assay (AID 2283584);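 for AC50: cells exposed to compound for 24 h before reading; active means loss of viability signal versus DMSO baseline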
# Method in brief: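 Cells: human HepG2, transiently transfected with MRTU reporter constructs. Exposure 24 h. Readout: XTT, cell number. Baseline/neg ctrl DMSO; loss-of-signal scored.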
# [2] = TOX21_p53_BLA_p2_viability: Viability Assessment in the Tox21 HCT-116 p53 Agonism Beta-lactamase Assay, Phase 2 (AID 2283591);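 note: compound exposure lasted 16 h at 37 °C; actives lower the ATP signal meaning cytotoxicity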
# Method in brief: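 Cytotoxicity readout: CellTiter-Glo ATP luminescence, 30 min at room temperature, after the beta-lactamase read. Cells were HCT116 exposed 16 h at 37C to compounds pin-transferred at 217-fold dilution from DMSO stocks.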
SMILES,outcome [1],outcome [2],AC50 [2],AC50 [1]
CC(CC=O)c1ccccc1 (centres undefined),inactive,inactive,,
O=S(=O)(O)CC(O)CCl (centres undefined),inactive,inactive,,
CCCCCCCCCCCSCC(=O)O,inactive,,62 µM (active),
Cc1c(C)c([N+](=O)[O-])c(C(C)(C)C)c([N+](=O)[O-])c1C,inactive,inactive,,
[Cl][In]([Cl])[Cl],inactive,inactive,,
N=c1ccn2c(n1)O[C@H]1[C@H](O)[C@@H](CO)O[C@H]12,inactive,inactive,,
C[Si](C)(CCCN)O[Si](C)(C)CCCN,inactive,inactive,,
CC(=O)Nc1ccc2c(c1)Cc1cc(NC(C)=O)ccc1-2,inactive,inactive,,
Cc1cccc(C(=O)O)c1,inactive,inactive,,
O=C(Oc1ccccc1)c1ccc2ccccc2c1O,inactive,inactive,,
COc1cc(C)ccc1C(C)C,inactive,inactive,,
CCc1ccc2c(c1)C(=O)c1ccccc1C2=O,inactive,inactive,,
CCCNC(=O)NS(=O)(=O)c1ccc(Cl)cc1,inactive,inactive,,
COC(=O)c1cc(Cl)ccc1[N+](=O)[O-],inactive,inactive,,
O=Cc1ccc(CO)o1,inactive,inactive,,
Nc1ccc(N)c(Cl)c1,inactive,inactive,,
COCCOCCOCCOCCOC,inactive,inactive,,
Cc1cc(O)c(Cl)c(C)c1Cl,inactive,,57 µM (active),
CC1(C)O[C@@H]2C[C@H]3[C@@H]4C[C@H](F)C5=CC(=O)CC[C@]5(C)[C@H]4[C@@H](O)C[C@]3(C)[C@]2(C(=O)CO)O1,inactive,inactive,,

SMILES,outcome [1],outcome [2],AC50 [2],AC50 [1]
COCC(C)N (centres undefined),inactive,inactive,,
CCCCCCCCCCC=CC#N,inactive,inactive,,
N#CCc1ccc(Cl)cc1Cl,inactive,inactive,,
CCC(CO)CO,inactive,inactive,,
O=C1c2ccccc2C(=O)C1c1nc2ccccc2c(Br)c1O,inactive,inactive,,
CCCCCC/C=C\CCCCCCCC(=O)O,inactive,inactive,,
C=C(C)C(=O)OCC(C)C,inactive,inactive,,
CC(=O)NS(=O)(=O)c1ccc(N)cc1,inactive,inactive,,
CN1C(=O)N(C)C(O)C1O (centres undefined),inactive,inactive,,
CC(=O)OCC(=O)[C@@]12N=C(C)O[C@@H]1C[C@H]1[C@@H]3CCC4=CC(=O)C=C[C@]4(C)[C@H]3[C@@H](O)C[C@@]12C,inactive,inactive,,
CC1OC1C1CCC2(C)OC2C1 (centres undefined),inactive,inactive,,
CCCCCCCCCCCCCCCC[N+](C)(C)CC,inactive,,37.2 µM (active),
Nc1ccc(-c2ccc(F)cc2)cc1,inactive,inactive,,
CC1=NC(C)OC1C (centres undefined),inactive,inactive,,
CCCCCCOc1cc(C)c(O)c(C)c1C,inactive,inactive,,
CC(=O)c1ccc2c(c1)CCCC2,inactive,inactive,,
O=c1n(CCO)c(=O)n(CCO)c(=O)n1CCO,inactive,inactive,,
[Cl][Bi]([Cl])([c]1ccccc1)([c]1ccccc1)[c]1ccccc1,,,13.9 µM (active),7.84 µM (active)
